Measured values from PubChem BioAssay (NCI).
Compounds without any hit were thinned out: in the full panel of roughly 79,000, 15% have a hit. Active and inactive are the calls of the source. Cut-off read from the data, not from the text of the source: active = growth inhibition above about 70%; inactive = the rest.

Legend:
[1] = NCI Yeast Anticancer Drug Screen. Data for the rad52 strain (AID 147);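 note: 0% = growth of vehicle-treated control cultures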; conditions: S. cerevisiae rad52 mutant growth inhibition, hits give high values
Outline: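 Yeast strain carrying a DNA damage repair alteration was exposed to test compounds. Growth inhibition was measured relative to vehicle-treated controls.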

[2] = NCI Yeast Anticancer Drug Screen. Data for the wt1 strain (AID 149);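 note: 0% = growth of vehicle-treated wt1 cultures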; conditions: S. cerevisiae wt1 strain (SPY 50644) growth inhibition, hits give high values
Outline: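 wt1 strain grown with compound or vehicle; inhibition taken from the growth difference.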

[3] = NCI Yeast Anticancer Drug Screen. Data for the rad50EPP+ strain (AID 151);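 note: 0% = growth of vehicle-treated control cultures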; conditions: S. cerevisiae rad50 mutant strain, hits give high values
Outline: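 Yeast strain carrying rad50 alteration (rad50EPP+) exposed to compounds; growth inhibition measured relative to vehicle-treated controls.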

[4] = NCI Yeast Anticancer Drug Screen. Data for the mgt1 strain (AID 153); conditions: S. cerevisiae mgt1 mutant growth inhibition, hits give high values
Outline: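 Yeast mgt1 strain (DNA repair/cell-cycle alteration panel) exposed to compounds; growth inhibition measured relative to vehicle-treated controls.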

[5] = NCI Yeast Anticancer Drug Screen. Data for the rad50 strain (AID 155);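 note: 0% = growth of vehicle-only cultures of the same strain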; conditions: S. cerevisiae rad50 strain growth inhibition, hits give high values
Outline: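 DNA repair mutant yeast, compound exposure, growth read-out; inhibition is taken relative to vehicle.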

[6] = NCI Yeast Anticancer Drug Screen. Data for the mec2-1 strain (AID 157); conditions: S. cerevisiae mec2-1 strain, hits give high values
Outline: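 mec2-1 yeast strain, carrying an alteration in DNA damage repair or cell cycle control, was exposed to compounds; growth inhibition was measured relative to vehicle-treated controls.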

[7] = NCI Yeast Anticancer Drug Screen. Data for the rad14 strain (AID 159);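 note: 0% = growth of vehicle-treated control cultures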; conditions: S. cerevisiae rad14 strain growth inhibition, hits give high values
Outline: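 DNA repair-defective yeast, compound-exposed; % growth inhibition derived by comparison with vehicle-treated controls.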

[8] = NCI Yeast Anticancer Drug Screen. Data for the sgs1 mgt1 strain (AID 161);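 note: 0% = growth of cultures given vehicle only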; conditions: S. cerevisiae sgs1 mgt1 strain, hits give high values
Outline: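 Percent growth inhibition was derived by comparing compound-exposed mutant yeast with vehicle-exposed cultures. The strain carries alterations in DNA damage repair.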

[9] = NCI Yeast Anticancer Drug Screen. Data for the CLN2oe strain (AID 163);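 note: 0% = growth of vehicle-only control cultures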; conditions: S. cerevisiae CLN2oe strain, hits give high values
Outline: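 Yeast cells carrying a defined cell-cycle control alteration were exposed to test compounds. Growth inhibition was scored against vehicle-treated control cultures.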

[10] = NCI Yeast Anticancer Drug Screen. Data for the cln2 rad14 strain (AID 165);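 note: 0% = growth equal to vehicle treated cultures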; conditions: S. cerevisiae cln2 rad14 strain, hits give high values
Outline: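 Yeast carrying cln2 and rad14 alterations (cell cycle control and DNA damage repair) were exposed to compounds. Growth inhibition was measured against vehicle-treated controls.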

[11] = NCI Yeast Anticancer Drug Screen. Data for the bub3 strain (AID 167); conditions: S. cerevisiae bub3 mutant strain, hits give high values
Outline: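 In this screen, a yeast mutant lacking normal mitotic checkpoint function is challenged with compound. Relative growth versus vehicle gives the inhibition value.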

[12] = NCI Yeast Anticancer Drug Screen. Data for the wt2 strain (AID 169);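 note: 0% = growth of vehicle-treated yeast cultures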; conditions: S. cerevisiae wt2 strain growth inhibition, hits give high values
Outline: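 Yeast cells were exposed to test compounds, and growth inhibition was measured relative to vehicle-treated controls.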

[13] = NCI Yeast Anticancer Drug Screen. Data for the mlh1 strain (AID 171);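 note: 0% = growth of vehicle-treated control cultures of the same strain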; conditions: S. cerevisiae mlh1 strain growth inhibition, hits give high values
Outline: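 Yeast carrying a defined genetic alteration in DNA damage repair or cell cycle control were exposed to test compounds. Growth inhibition was measured relative to vehicle-treated controls.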

[14] = NCI Yeast Anticancer Drug Screen. Data for the sgs1 strain (AID 173);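 note: 0% = growth of vehicle-only control cultures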; conditions: S. cerevisiae sgs1 mutant, hits give high values
Outline: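 Yeast mutant strains carrying defined defects in DNA damage repair or cell cycle control were exposed to test compounds. Growth inhibition was scored against vehicle-treated controls.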

[15] = NCI Yeast Anticancer Drug Screen. Data for the mlh1 rad18 strain (AID 175); conditions: S. cerevisiae mlh1 rad18 strain growth inhibition, hits give high values
Outline: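 Growth inhibition of the yeast strain was measured after compound exposure and expressed relative to vehicle-treated controls. The strain carries defined defects in DNA damage repair.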

[16] = NCI Yeast Anticancer Drug Screen. Data for the rad18 strain (AID 177); conditions: S. cerevisiae rad18 mutant growth inhibition, hits give high values
Outline: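 Yeast carrying a defined DNA damage repair alteration were exposed to compounds. Growth inhibition was expressed relative to vehicle-treated controls.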

[17] = at 5.0 µM (retest, dose inferred, filed as 0.5)
[18] = at 50.0 µM (retest, dose inferred, filed as 5.0)

Measured: growth inhibition

CCN(CC)C(=S)N/N=C(\C)c1ccccc1O
active: [1]; at 33.0 µM 96% | [1]; at 100.0 µM 99% | [2]; at 33.0 µM 98% | [2]; at 100.0 µM 98% | [3]; at 100.0 µM 83% | [4]; at 11.0 µM 71% | [4]; at 33.0 µM 98% | [4]; at 100.0 µM 99% | [5]; at 33.0 µM 98% | [5]; [18] 96% | [5]; at 50.0 µM 93.3% | [5]; at 100.0 µM 99% | [6]; at 33.0 µM 97% | [6]; [18] 98% | [6]; at 50.0 µM 94.5% | [6]; at 100.0 µM 99% | [7]; at 33.0 µM 96% | [7]; at 100.0 µM 98% | [8]; [18] 95% | [8]; at 50.0 µM 94% | [9]; at 33.0 µM 96% | [9]; at 100.0 µM 99% | [10]; [18] 95% | [10]; at 50.0 µM 89.3% | [11]; [17] 95% | [11]; at 33.0 µM 97% | [11]; [18] 98% | [11]; at 50.0 µM 93.3% | [11]; at 100.0 µM 99% | [12]; at 33.0 µM 97% | [12]; at 100.0 µM 98% | [13]; at 33.0 µM 98% | [13]; at 100.0 µM 99% | [14]; at 33.0 µM 97% | [14]; at 100.0 µM 98% | [15]; [18] 97% | [15]; at 50.0 µM 92.2% | [16]; at 33.0 µM 97% | [16]; at 100.0 µM 98%
inactive: [1]; at 1.2 µM -36% | [1]; at 3.7 µM -42% | [1]; at 11.0 µM -1% | [2]; at 1.2 µM -7% | [2]; at 3.7 µM -3% | [2]; at 11.0 µM 28% | [3]; at 1.2 µM 9% | [3]; at 3.7 µM -7% | [3]; at 11.0 µM 15% | [3]; at 33.0 µM 45% | [4]; at 1.2 µM 9% | [4]; at 3.7 µM 16% | [5]; at 1.2 µM 0% | [5]; at 3.7 µM -13% | [5]; [17] -1% | [5]; at 11.0 µM 22% | [6]; at 1.2 µM 3% | [6]; at 3.7 µM -3% | [6]; [17] 35% | [6]; at 11.0 µM 40% | [7]; at 1.2 µM 3% | [7]; at 3.7 µM -22% | [7]; at 11.0 µM 26% | [8]; [17] -3% | [9]; at 1.2 µM 13% | [9]; at 3.7 µM -5% | [9]; at 11.0 µM 42% | [10]; [17] 54% | [11]; at 1.2 µM -21% | [11]; at 3.7 µM -7% | [11]; at 11.0 µM 36% | [12]; at 1.2 µM -37% | [12]; at 3.7 µM -31% | [12]; at 11.0 µM 6% | [13]; at 1.2 µM 11% | [13]; at 3.7 µM 25% | [13]; at 11.0 µM 66% | [14]; at 1.2 µM -5% | [14]; at 3.7 µM 5% | [14]; at 11.0 µM 42% | [15]; [17] -18% | [16]; at 1.2 µM 18% | [16]; at 3.7 µM 9% | [16]; at 11.0 µM 29%
